These results are taken from PubChem BioAssay (NCI).

Experiment in all cases: NCI-60 one-dose screen, 48 h (100 = growth as untreated, 0 = no growth, -100 = all killed)
Common to all, as to details: 10 µM unless noted

For experiment [1], the system named is NCI-H23 lung.
For experiment [2], the system named is NCI-H226 lung.
Experiment [3] concerns NCI-H322M lung.
In experiment [4] the test system is HOP-62 NSCLC.
The test system of experiment [5] is NCI-H460 lung.
Experiment [6] relates to HOP-92 NSCLC.
Experiment [7] concerns NCI-H522 lung.
Experiment [8] has as its system A549/ATCC NSCLC.
Experiment [9] concerns 786-0 renal.
The subject of experiment [10] is COLO 205 colon.

The panel holds about 83,000 compounds, 20% with a hit somewhere; the sample as a whole holds those more often.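 Each cell line was grown in a 96-well plate and treated with one concentration of compound for 48 hours. Values below 10 were considered active.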 Unmarked numbers belong to inactive results. The source made the active and inactive calls.

On to `C[n+]1cc2c3c(ccc2c2ccc4cc5c(cc4c21)OCO5)OCO3`, for which the growth is -67% (active) in experiment [1]; -87.7% (active) in experiment [2]; -93.8% (active) in [3]; -83.8% (active) in experiment [4]; -54.7% (active) in experiment [5]; -80.6% (active) in [6]. Also, the growth in [7] was -74.2% (active); in experiment [8] it was -86.2% (active); in [9], -87.5% (active); in [10] it was -84.5% (active).

For the compound `COc1cccc(C(=O)NCCCNc2cc(-c3cn(-c4ccccc4)nc3-c3cccc(OC)c3)ccn2)c1`, the growth in experiment [1] is 45.4%; in experiment [2], 54.6%; in experiment [3] it was 99.6%; in experiment [4], 66%; in experiment [5], 48.8%; in [6] it was 45.3%. In addition, the growth is 46.1% in [7], 29.9% in [8], 36.6% in experiment [9] and 40% in experiment [10].

As for `S=C(Cc1ccc2c(c1)CCCC2)N1CCOCC1`, the growth is 98.4% in experiment [1]; 110% in experiment [2]; 94.8% in [3]; 89.8% in [4]; 107% in experiment [5]; 121% in experiment [6]. Also, the growth in [7] was 81.3%; in experiment [8], 93.2%; in experiment [9], 101%; in experiment [10] it was 106%.

`O=C(N=c1oc2ccccc2cc1-c1cc2ccccc2[nH]1)c1ccc(Cl)cc1`: the growth is 29.4% in [1]; 84.6% in experiment [2]; 53.5% in experiment [3]; 63.1% in experiment [4]; 77.2% in [5]; 24% in experiment [6]. Besides, the growth in experiment [7] was 14.2%; in experiment [8], 51.3%; in experiment [9], 70.7%; in experiment [10], 69.7%.

As for `C[n+]1cc2cc(C(N)=O)[nH]c3c(=N)c(Cl)c(N)c1c23`, the growth was 56.6% in experiment [1]; 57.1% in experiment [2]; 80.5% in experiment [3]; 37.9% in experiment [4]; 23.8% in experiment [5]; 80% in experiment [6]. Also, the growth was 35.2% in experiment [7], 26.3% in experiment [8], 49.1% in experiment [9] and 44.1% in experiment [10].

`CCN1C(=O)N(CC)C2C1NN=c1s/c(=C\c3cccs3)c(=O)n12` (stereo not given): the growth is 36.4% in experiment [1]; 79% in experiment [2]; 42.7% in experiment [3]; 46.4% in experiment [4]; 8.1% (active) in experiment [5]; 64.1% in [6]. In addition, the growth is -9.67% (active) in experiment [7], 25.3% in [8], 28.5% in experiment [9] and -6.95% (active) in experiment [10].

`COC1=CC(=O)C[C@@H](C)[C@]12Oc1c(Cl)c(OC)cc(OC)c1C2=O`: the growth in experiment [1] is 93.5%; in [2], 99.9%; in [3], 105%; in [4] it was 88.3%; in [5], 110%; in [6], 89.4%. Moreover, the growth was 80.5% in [7], 97.5% in experiment [8], 99.2% in experiment [9] and 106% in experiment [10].

In the case of `COc1cc(/C=C/C(=O)c2c(C)nc3ccccc3c2/C=C/c2ccc(C)cc2)cc(OC)c1OC`, the growth in experiment [1] is 24.4%; in [2], 28.9%; in experiment [3], 57.5%; in experiment [4], 28.7%; in experiment [5], -22.1% (active); in experiment [6] it was 69.7%. The growth in [7] is 24.1%; in [8], 73.1%; in experiment [9], 28.4%; in experiment [10], 46.2%.

Regarding `O=C(Nc1ccc(Cl)cc1)Nc1ccc(Cl)c(C(F)(F)F)c1`, the growth was -15.5% (active) in experiment [1]; 2.69% (active) in experiment [2]; 17.1% in experiment [3]; 11.3% in [4]; 0.218% (active) in experiment [5]; -14.8% (active) in experiment [6]. The growth in [7] was 3.9% (active); in [8], 13.3%; in experiment [9] it was 15.1%; in experiment [10], -73.8% (active).

Turning to `Cc1cc[c-]cc1.Fc1c[c-]c(-c2ccccn2)c(F)c1.[Pt+2].c1ccc(P(C[PH+](c2ccccc2)c2ccccc2)c2ccccc2)cc1`, the growth in [1] is 7.43% (active); in experiment [2] it was -2.11% (active); in [3] it was 19.2%; in [4], 2.59% (active); in [5], 3.67% (active); in experiment [6], -16.3% (active). For the same compound, the growth in experiment [7] was 8.51% (active); in experiment [8], 8.52% (active); in experiment [9], 23.1%; in [10] it was -41.2% (active).

For `COCCc1ccc(OCC(O)CNC(C)C)cc1` (stereo not given), the growth is 98.5% in [1]; 109% in experiment [2]; 99.2% in experiment [3]; 101% in [4]; 107% in experiment [5]; 73.1% in experiment [6]. The growth is 93.3% in [7], 104% in experiment [8], 97.8% in experiment [9] and 106% in experiment [10].

For `Cc1cc(NCc2cc(Nc3ccnc4cc(Cl)ccc34)ccc2F)nc(Cl)n1`, the growth in experiment [1] was 32.8%; in experiment [2], 52.4%; in experiment [3] it was 71.9%; in [4] it was 54.5%; in experiment [5], 48.4%; in [6], 31.9%. The growth was 36.2% in experiment [7], 56.7% in experiment [8], 50.7% in [9] and 44.2% in experiment [10].

On to `Cc1cc(Cl)ccc1Nc1nc(C(F)(F)F)ccc1C(=O)N/N=C/c1ccc(N(C)C)cc1`, for which the growth was 30.5% in [1]; 51.1% in experiment [2]; 25.7% in [3]; 24% in experiment [4]; 20.3% in experiment [5]; 18.7% in experiment [6]. The growth is 7.24% (active) in experiment [7], 18.2% in [8], 16.8% in experiment [9] and 14.9% in experiment [10].
